For 61 compounds, activity change, less the hit threshold results are on record in PubChem BioAssay AID1942 (Johns Hopkins Ion Channel Center, 2009).

Among all 2,400 compounds or so, about 580 (24%) were called active.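 The calls were made as follows: active = activity change at or above the mean plus 3 SD of buffer wells without dofetilide, per plate; inactive = the rest.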 Not all results are given here.

Potassium voltage-gated channel subfamily KQT member 2 (Rattus norvegicus), sequence (O88943 whole entry, looked up): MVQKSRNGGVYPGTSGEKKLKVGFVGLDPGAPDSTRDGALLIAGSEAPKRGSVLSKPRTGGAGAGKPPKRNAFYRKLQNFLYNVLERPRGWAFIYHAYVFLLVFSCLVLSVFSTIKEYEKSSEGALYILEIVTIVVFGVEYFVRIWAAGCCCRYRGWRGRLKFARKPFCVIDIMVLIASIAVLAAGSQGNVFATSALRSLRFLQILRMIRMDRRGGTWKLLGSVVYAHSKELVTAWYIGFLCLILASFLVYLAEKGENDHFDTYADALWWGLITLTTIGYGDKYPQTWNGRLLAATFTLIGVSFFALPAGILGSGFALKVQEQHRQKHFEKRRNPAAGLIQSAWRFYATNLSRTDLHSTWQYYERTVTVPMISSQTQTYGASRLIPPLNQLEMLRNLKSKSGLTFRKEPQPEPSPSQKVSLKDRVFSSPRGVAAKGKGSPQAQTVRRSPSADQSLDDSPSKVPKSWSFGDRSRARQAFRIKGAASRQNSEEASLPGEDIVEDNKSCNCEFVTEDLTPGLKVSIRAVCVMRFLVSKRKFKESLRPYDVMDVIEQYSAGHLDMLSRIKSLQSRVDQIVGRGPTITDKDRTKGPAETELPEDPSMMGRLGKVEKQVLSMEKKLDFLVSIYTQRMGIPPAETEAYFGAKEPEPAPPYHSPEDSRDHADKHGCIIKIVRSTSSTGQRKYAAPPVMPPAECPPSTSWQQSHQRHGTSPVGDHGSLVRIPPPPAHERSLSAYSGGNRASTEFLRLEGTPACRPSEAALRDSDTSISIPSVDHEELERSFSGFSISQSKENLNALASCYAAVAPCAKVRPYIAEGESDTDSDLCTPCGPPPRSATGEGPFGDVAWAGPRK

The assay concerns the target Potassium voltage-gated channel subfamily KQT member 2 (Rattus norvegicus) (UniProt O88943). The assay is described as follows: rat KCNQ2 channel activation by compounds alone, confirmation, counter-screen for hERG block protector project, cell-based, CHO, FluxOR thallium flux (AID 1942).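 Also: normalized value minus buffer-control mean plus three SD of buffer wells.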 The conditions noted are these: CHO-KCNQ2 cells, FluxOR thallium flux fluorescence; at 10 µM; active compounds read high.
For `C/C(=N\O)C1CC(CC(=O)O)C1(C)C` (stereo unspecified), the activity change, less the hit threshold was -14.4% (inactive).

Regarding `C=C(C)CSc1nnc2[nH]c(=O)cc(N)n12`, the activity change, less the hit threshold was -18.3% (inactive).

Turning to `CCOc1ccccc1C(=O)NC1CC2CCCC(C1)N2Cc1nnnn1Cc1ccco1` (stereo unspecified), the activity change, less the hit threshold was -26.4% (inactive).

On to `c1cnc2c(Oc3ncnc4sccc34)cccc2c1`, for which the activity change, less the hit threshold is -17% (inactive).

For the compound `CC(NC(=O)NC1CCCCC1)c1ccc2c(c1)OCO2` (stereo unspecified), the activity change, less the hit threshold was 51% (active).

Turning to `COc1ccc(-c2ccc3c(N)c(C(=O)c4ccc(OC)c(OC)c4)sc3n2)cc1`, the activity change, less the hit threshold was -11.8% (inactive).

As for `NC(=O)c1ccsc1NC(=O)CS(=O)(=O)c1ccccc1`, the activity change, less the hit threshold was -4.3% (inactive).

In the case of `COc1ccc(N2CCN(CC(O)COc3ccc(F)cc3)CC2)cc1` (stereo unspecified), the activity change, less the hit threshold is -24.2% (inactive).

In the case of `NC(=O)c1cccc(N=Cc2cc(Cl)cc(Cl)c2O)c1`, the activity change, less the hit threshold is 28.8% (active).

Turning to `CCOC(=O)c1c(NS(C)(=O)=O)sc2c1CCC(C)C2` (stereo unspecified), the activity change, less the hit threshold was 26.3% (active).

With `NC(=O)c1nn2c(C(F)(F)F)cc(-c3ccccc3)nc2c1Br`, the activity change, less the hit threshold is -18.2% (inactive).

`C=CCn1c(O)c(N=NC(=S)Nc2ccccc2F)c2cc(S(=O)(=O)N3CCOCC3)ccc21`: the activity change, less the hit threshold was -16.8% (inactive).

As for `CCN(CC)C(=O)CN1C(=O)C2CC=C(Cl)CC2C1=O` (stereo unspecified), the activity change, less the hit threshold was -12.3% (inactive).

Turning to `COC(=O)CSc1nc2c(c(-c3ccc(C)o3)c1C#N)CCCC2`, the activity change, less the hit threshold was 7.4% (active).

As for `CCN1CCN(C(=O)c2ccc(Cn3c(=O)[nH]c4cc(OC)c(OC)cc4c3=O)cc2)CC1`, the activity change, less the hit threshold was -7.7% (inactive).

As for `CCCCCCCc1c(O)nc(SCC(=O)O)[nH]c1=O`, the activity change, less the hit threshold was -8.4% (inactive).

Regarding `Oc1c(N=NC(=S)Nc2ccccc2F)c2ccccc2n1Cc1ccccc1Cl`, the activity change, less the hit threshold was -10% (inactive).

Turning to `CCCSc1cc(NCCOC(C)=O)c([N+](=O)[O-])c2nonc12`, the activity change, less the hit threshold is -13.1% (inactive).

For the compound `O=C(CCc1ccccc1)NC(=S)Nc1cc(C(F)(F)F)ccc1N1CCOCC1`, the activity change, less the hit threshold was -30.4% (inactive).

In the case of `COc1ccc(NC(=O)COC(=O)c2c(C)noc2C)c(OC)c1`, the activity change, less the hit threshold is -8.1% (inactive).

For `Cc1cc(NC(=O)CCCn2cnc([N+](=O)[O-])n2)no1`, the activity change, less the hit threshold was -14.3% (inactive).

`Cc1nn(C)c(C(=O)NC(=S)Nc2ccccc2Br)c1Cl`: the activity change, less the hit threshold is 11.8% (active).

For the compound `COc1cccc2sc(Nc3nnc(-c4ccc(F)cc4)o3)nc12`, the activity change, less the hit threshold is 45.4% (active).

In the case of `O=C(NC(=S)Nc1ccccc1Br)c1ccco1`, the activity change, less the hit threshold is 18.2% (active).

As for `O=C(CN1CCCCCCC1)Nc1cccc(Cl)c1Cl`, the activity change, less the hit threshold is -20.9% (inactive).

In the case of `C=CCN(c1ccccc1)S(=O)(=O)c1cccc(C(=O)Nc2nnc(SCC)s2)c1`, the activity change, less the hit threshold was -20.2% (inactive).

For the compound `Cc1c(C(=O)NC(=S)NCc2cccnc2)oc2ccccc12`, the activity change, less the hit threshold is -18.2% (inactive).

Turning to `CC1(OC(=O)c2ccc(Cl)nc2)C(=O)C=C2C=C(c3ccc(C#N)cc3)OC=C2C1=O` (stereo unspecified), the activity change, less the hit threshold is -15.2% (inactive).

Regarding `S=C(NCCc1ccccc1)N/N=C/c1c(Cl)cccc1Cl`, the activity change, less the hit threshold was -18.4% (inactive).

In the case of `COC(=O)c1ccnc(/C=N/O)c1`, the activity change, less the hit threshold is -13% (inactive).

For `O=C(NC(=S)Nc1ncc(Br)cc1Br)c1ccccc1`, the activity change, less the hit threshold was -0.7% (inactive).

As for `CCC[C@H]1COCCS(=O)(=O)N1Cc1ccc(Br)cc1`, the activity change, less the hit threshold was -9.4% (inactive).

In the case of `COc1ccc(CCNC(=O)c2cc3ccccc3oc2=O)cc1`, the activity change, less the hit threshold is -29% (inactive).

With `COc1cc(OC)cc(C(=O)O/N=C(\N)c2cccc(C)c2)c1`, the activity change, less the hit threshold is -9.7% (inactive).

In the case of `O=C(NN=C1c2ccccc2-c2ccccc21)c1ccccc1`, the activity change, less the hit threshold was 0% (inactive).

In the case of `Nc1cc(-c2ccc(Br)cc2)[nH]n1`, the activity change, less the hit threshold was -23.7% (inactive).

On to `CCCOc1ccc(-c2c(C(=O)N/N=C/c3ccccc3OCC)nnn2-c2nonc2N)cc1`, for which the activity change, less the hit threshold was -19.7% (inactive).

On to `Cc1ccc(C2C(C#N)=C(N)OC3=C2C(=O)CC(C)(C)C3)s1` (stereo unspecified), for which the activity change, less the hit threshold was -16.9% (inactive).

For the compound `Cc1nc2ccccc2n1-c1ccccc1`, the activity change, less the hit threshold was -4.2% (inactive).

For `Cn1c(=O)c2c(nc(Cl)n2CC(=O)N2CCCCC2)n(C)c1=O`, the activity change, less the hit threshold was -22.7% (inactive).

As to `CC(C)OC(=O)c1c(NS(=O)(=O)c2ccccc2)sc2c1CCCC2`, the activity change, less the hit threshold is 9.1% (active).

On to `Cc1sc2nc(CN3CCOCC3)[nH]c(=S)c2c1C`, for which the activity change, less the hit threshold is 93.4% (active).

Regarding `CCCNc1c(NS(=O)(=O)c2cccc(C#N)c2)c(=O)oc2ccccc12`, the activity change, less the hit threshold was -15.8% (inactive).

For the compound `O=C(C1CC1)N1N=C(c2ccccc2)CC1(O)C(F)(F)C(F)(F)F` (stereo unspecified), the activity change, less the hit threshold was -22.1% (inactive).

Consider `CCCN1CCN(CCCNC(=O)Cn2nc(C)n3c(cc4cc(OC)ccc43)c2=O)CC1`, for which the activity change, less the hit threshold was -25.2% (inactive).

For the compound `Cc1ccccc1Cc1c(C)nc2c(C(=O)NCc3ccc4c(c3)OCO4)cnn2c1C`, the activity change, less the hit threshold is -18.7% (inactive).

For `Nc1nc2n(n1)C1(CCCCC1)C1=C(CCCC1)N2`, the activity change, less the hit threshold is -18.5% (inactive).

Take `O=C(O)CCCCCNc1nc(=S)[nH]c2ccccc12`: the activity change, less the hit threshold was -0.8% (inactive).

With `Cc1cc2ccccn2c1C(=S)NC(=O)c1ccccc1`, the activity change, less the hit threshold is 40.3% (active).

`O=c1c2c3c(sc2[nH]c(=S)n1Cc1ccco1)CCC3`: the activity change, less the hit threshold was 26.9% (active).

In the case of `Cc1ccc(C)c(OCc2cc(C(=O)N3CCNC(=O)C3)no2)c1`, the activity change, less the hit threshold was -16% (inactive).

As to `Cc1ccc(OC(=O)c2ccc(Br)o2)cc1`, the activity change, less the hit threshold is 46.8% (active).

With `COc1cc(S(=O)(=O)NCC2COCCO2)ccc1-n1cnnn1` (stereo unspecified), the activity change, less the hit threshold is -13.9% (inactive).

In the case of `CCC(C)c1ccccc1NC(=O)c1[nH]c(C)c(C(C)=O)c1C` (stereo unspecified), the activity change, less the hit threshold is -22.3% (inactive).

`CCN(CC)CCCN1C(=O)c2oc3ccccc3c(=O)c2C1c1cccs1` (stereo unspecified): the activity change, less the hit threshold is 12.9% (active).

In the case of `COc1ccc(/C=C/c2cc(=O)c3cc(Cl)ccc3o2)cc1`, the activity change, less the hit threshold was -18.8% (inactive).

With `CC1CCN(C(=S)NC(=O)c2ccc(C(C)(C)C)cc2)CC1`, the activity change, less the hit threshold was 10.7% (active).

With `COc1cc(OC)c(C2=NOC(C(=O)Nc3ccc4c(c3)OCO4)C2)cc1Cl` (stereo unspecified), the activity change, less the hit threshold is -22.1% (inactive).

`CCc1nnc(NC(=O)COc2ccc([N+](=O)[O-])cc2)s1`: the activity change, less the hit threshold is -12.5% (inactive).

For the compound `N=c1c2cn[nH]c2nc(SCC(=O)c2ccc(Br)cc2)n1-c1ccc(Br)cc1`, the activity change, less the hit threshold is -23.7% (inactive).

For `COc1ccc(/C=C/C(=O)NC(=S)NNC(=O)c2cccs2)cc1`, the activity change, less the hit threshold is -21.3% (inactive).
